Compound activity: PubChem, National Center for Advancing Translational Sciences (NCATS)
IL-1B inflam inh: blocks inflammasome-driven IL-1 beta release. THP-1 LPS/ATP IL-1B secretion, AlphaLISA, 16 h; active compounds read low. activity change, % at 57.5 µM. 360,000 compounds, 4.7% hits; in the data active = activity change below about -50%; inconclusive = mostly about -30% to -49%
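THP-1 cells pretreated 1 hr with compounds (up to 57.5 uM final), then stimulated with LPS (250 ng/mL final) plus ATP (1.25 mM final); secreted IL-1B measured by AlphaLISA after 16 hr, decreased signal indicating inhibition.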
DT40 TDP1 no CPT: qHTS for Inhibitors of human tyrosyl-DNA phosphodiesterase 1 (TDP1): qHTS in cells in absence of CPT. 420,000 compounds, 15% hits. DT40 Tdp1-/- hTDP1 cells, no CPT, ATP luminescence, 48 h. Potency, µM (highest dose often 46.2 µM), inactives show at the top dose activity change, negative = growth inhibition, usual class: inhibitors; also: potency is read from the fitted curve at half-maximal effect; nearly all actives have a fitted effect of over 55% in size
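No-CPT arm: Tdp1-/-;hTDP1 DT40 cells (400/well) plus compounds, incubated ≥48 hr at 37 °C. Readout CellTiter-Glo luminescence.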
RORg inh: inhibitors of mouse ROR gamma transcriptional activity; P51450; Drosophila S2 Gal4-RORgamma UAS-luciferase reporter, 20 h; Potency, µM (titrated, usually from 53.6 µM), inactives show at the top dose activity change, negative = inhibition, hits mostly inhibitors; 310,000 compounds, 5.4% hits; also: potency is read from the fitted curve at half-maximal effect; nearly all actives have a fitted effect of over 60% in size
Target sequence (P51450 whole entry, looked up, the tested form may be a part): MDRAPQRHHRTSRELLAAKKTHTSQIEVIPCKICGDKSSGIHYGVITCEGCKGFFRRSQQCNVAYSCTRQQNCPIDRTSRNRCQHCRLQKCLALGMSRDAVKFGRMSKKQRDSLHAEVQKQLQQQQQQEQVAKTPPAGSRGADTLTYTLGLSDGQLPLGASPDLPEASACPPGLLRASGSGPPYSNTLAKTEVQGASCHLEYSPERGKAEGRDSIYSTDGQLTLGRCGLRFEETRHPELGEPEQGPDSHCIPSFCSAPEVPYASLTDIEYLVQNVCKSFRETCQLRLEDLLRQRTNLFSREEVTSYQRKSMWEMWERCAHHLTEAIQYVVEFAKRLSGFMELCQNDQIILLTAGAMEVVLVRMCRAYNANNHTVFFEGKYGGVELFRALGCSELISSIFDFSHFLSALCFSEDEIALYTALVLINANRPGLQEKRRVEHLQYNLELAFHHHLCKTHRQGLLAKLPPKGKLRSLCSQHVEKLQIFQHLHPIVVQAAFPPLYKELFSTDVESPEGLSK
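Compounds are pin-transferred onto Drosophila Schneider cells expressing a copper-inducible Gal4–ROR gamma transactivation domain fusion. After 1 hr, copper sulfate is added to 700 uM final; luciferase is read 20 hr later.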
VP16 counter: inhibits Gal4-VP16 luciferase reporter, ROR gamma counter-screen; Potency, µM (doses to about 53.6 µM), for inactives: at the top dose activity, negative = inhibition, usual class: inhibitors; Drosophila S2 Gal4-VP16 UAS-luciferase, luminescence, 20 h; 310,000 compounds, 3.5% hits; AID 2546;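 also: Gal4-VP16 expression switched on by copper sulfate through the metallothionein promoter; potency is read from the fitted curve at half-maximal effect; nearly all actives have a fitted effect of over 50% in size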
LDHA block: inhibitors of human lactate dehydrogenase A; P00338; purified LDHA, NADH/diaphorase-resazurin fluorescence; active compounds read low; activity change, % (values are at about 110 or 230 µM); 480,000 compounds, 0.15% hits; in the data active = activity change below about -30%; inconclusive = mostly about -25% to -30%;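 also: plate controls were DMSO wells for no effect and wells without enzyme for full effect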
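Resorufin fluorescence (ex540/em590), read at 0 and 20 min after diaphorase/resazurin addition, reports the NADH left after a 5 min room-temperature reaction of 2 nM human LDH5 with 0.06 mM NADH and 0.2 mM pyruvate.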
DT40 TDP1 CPT: DT40-hTDP1 cell growth loss with CPT | 420,000 compounds, 12% hits | Potency, µM (doses to about 46.2 µM), inactives show at the top dose activity change, negative = growth inhibition, actives largely listed as inhibitors | chicken DT40 Tdp1-/-;hTDP1 cells + 20 nM CPT, ATP luminescence, 48 h | AID 686979; also: potency is read from the fitted curve at half-maximal effect; nearly all actives have a fitted effect of over 55% in size
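Chicken DT40 Tdp1-/- cells stably complemented with human TDP1 were seeded at 400 cells/well in medium containing 20 nM camptothecin, exposed to pin-transferred compounds, and grown at 37 °C for at least 48 hr. Viability was read as ATP luminescence.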
Starred values were filed as active, the others as inactive; ? = inconclusive; nt = no result shown; [ ] = remark or other dose. Shown are actives, neighbours in structure and some others; about 18% of the full set was active somewhere. Unless noted, calls follow the shape of the dose curve; as a rule, active = well fitted curve in the direction sought with a large enough effect; inconclusive = small, poorly fitted or top-dose-only effect, or another doubt; inactive = no such curve, though single readings can be large; an effect the other way counts as inactive or inconclusive. Unless noted, % is scaled to controls: 0 for no effect and ±100 for the full control effect.

SMILES | IL-1B inflam inh | DT40 TDP1 no CPT | RORg inh | VP16 counter | LDHA block | DT40 TDP1 CPT
CCNc1cc2c(cc1O)CCC1C2CCC2(C)C(O)CCC12 (stereo unspecified) | -101* | 23µM* | nt | nt | 21 | 7.3µM*
N#Cc1nc(-c2ccccc2F)oc1N1CCN(C(=O)c2cccs2)CC1 | nt | nt | nt | nt | 8 | nt
Cn1c(=O)c2c(ncn2CC(=O)OCC(=O)c2ccc(C3CCCCC3)cc2)n(C)c1=O | nt | nt | nt | nt | 1 | nt
COc1ccccc1NC(=O)C(=O)NCC1COc2ccccc2O1 (stereo unspecified) | -5 | 0.56µM* | 32% | 9% | -1 | -7%
Cc1cccc(Oc2ccc3c(c2)cc(C(=O)NCc2ccco2)n3C)c1 | nt | nt | nt | nt | 0 | nt
COc1ccc(OC)c(CN2CCN(CCc3ccccc3)C(CCO)C2)c1 (stereo unspecified) | -11 | ? | -5% | -3% | -4 | 12µM*
CCOc1cc(/C=C/C(=O)c2ccc(O)cc2)ccc1OCC(=O)N(C)C | -103* | ? | 16% | -2% | -2 | ?
CCc1ccc(N2CCN(S(=O)(=O)CC34CCC(CC3=O)C4(C)C)CC2)cc1 (stereo unspecified) | -67* | 21µM* | ? | -25% | 0 | -53%
O=C(CCS(=O)(=O)c1nc(-c2ccc3c(c2)OCO3)cc(C(F)(F)F)n1)Nc1ccccc1C(F)(F)F | nt | 23µM* | nt | nt | 1 | ?
CCN(C(=O)Cn1nc(Cc2cccnc2)c2ccccc2c1=O)c1cccc(Cl)c1 | nt | nt | nt | nt | -3 | nt
Cn1c(=O)c2c(-c3ccccc3)n(-c3ccccc3)cc2n(C)c1=O | 22 | 4.6µM* | nt | nt | 3 | 3.7µM*
CC(C)(C)C1(O)CC(C(F)(F)F)=NN1C(=O)Cc1ccc([N+](=O)[O-])cc1 (stereo unspecified) | 1 | ? | ? | -8% | -5 | ?
CC(C)c1ccc(C(CNC(=O)c2cc(-c3cccs3)on2)N2CCOCC2)cc1 (stereo unspecified) | nt | nt | nt | nt | 10 | nt
CC(C)(C)c1cc(O)cc(C(C)(C)C)c1 | nt | nt | nt | nt | -17 | nt
CC/C=C(/C)C(=O)NCCCN1CCCC1 | nt | nt | nt | nt | 3 | nt
COc1cc(NC(=O)C(=O)NCCc2ccccc2)ccc1N1CCCCS1(=O)=O | nt | nt | nt | nt | 0 | nt
O=C(CCCCC(=O)Sc1ccccc1)Sc1ccccc1 | -96* | ? | nt | nt | -9 | ?
C/C(=N\NC(=O)c1cc(C)nc2ccccc12)c1ccccn1 | 143 | 0.73µM* | nt | nt | 1 | 1.5µM*
Cc1cc(/C=N/NC(=O)c2c(Br)cnn2C)c(C)n1-c1cccc(Br)c1 | -25 | ? | 6.3µM* | 7.1µM* | -4 | ?
NC(=O)c1cc2ccccc2o/c1=N\NC(=O)c1ccc(F)cc1 | -23 | 8.2µM* | 0% | -9% | -2 | 21µM*
COc1ccc2c(c1)Sc1ccccc1N2CCN(C)C | ? | -23% | -22% | 1% | -5 | ?
CCCC(NC(=O)NCc1ccc(F)cc1)C(=O)N(C)CC(=O)N(CC)CC (stereo unspecified) | nt | nt | nt | nt | 5 | nt
COc1ccc(-c2nc3c(C)cc(Br)cn3c2Cc2ccccc2)cc1OC | -2 | 6.5µM* | nt | nt | -6 | 7.3µM*
CCNc1nc(Oc2ccc(Cl)cc2Cl)cc(C(F)(F)F)n1 | 7 | ? | ? | -12% | 0 | ?
CCc1ccccc1NC(=O)CCNS(=O)(=O)c1ccc2c(c1)CCN2C(=O)C1CC1 | nt | 18µM* | nt | nt | 1 | ?
SMILES | IL-1B inflam inh | DT40 TDP1 no CPT | RORg inh | VP16 counter | LDHA block | DT40 TDP1 CPT
Cc1nc(NC(=O)CCl)sc1C(=O)N(C)C | -81* | 15µM* | ? | ? | -2 | 13µM*
CCOc1ccc(NC(=O)c2sc3nc(N4CCOCC4)c4c(c3c2N)CCCC4)cc1 | 4 | ? | 2% | 3% | 1 | ?
Cc1cc(C(=O)COC(=O)c2ccco2)c(C)n1Cc1ccccc1 | nt | nt | nt | nt | 1 | nt
Cc1cccc(Nc2nc(C)cc(C)n2)c1 | -4 | -12% | -5% | -7% | 2 | -5%
Clc1ccc(-c2cn3c(n2)CCC3)cc1 | -3 | ? | ? | 11% | -5 | ?
CCOC(=O)CNC(=O)CSc1nc2c(C)cccc2cc1CC | -98* | ? | -20% | -4% | -3 | ?
O=C(NCC(c1cccs1)N1CCOCC1)c1cc(F)cc(F)c1 (stereo unspecified) | 21 | 15µM* | nt | nt | -7 | 21µM*
CCN(CCC(F)(F)F)C(=O)c1cc2cccc([N+](=O)[O-])c2[nH]1 | nt | nt | nt | nt | -6 | nt
COc1ccccc1CNCC(O)Cn1c2ccccc2c2ccccc21 (stereo unspecified) | -61* | ? | ? | ? | -3 | ?
CCOc1ccccc1NC(=S)NCCc1ccccc1 | 1 | ? | 1.3µM* | 5µM* | 3 | ?
FC(F)(F)c1ccccc1N/N=C1/CCc2ccccc21 | nt | nt | nt | nt | -1 | nt
OC(CN1CCN(Cc2ccccc2)CC1)Cn1c2ccccc2c2ccccc21 (stereo unspecified) | -28 | ? | 9% | ? | -3 | 23µM*
COc1ccc(S(=O)(=O)Nc2cc(Sc3ncn[nH]3)c(O)c3ccccc23)cc1 | nt | nt | 5µM* | 7.1µM* | 22 | nt
COc1cc(NC(=O)C2CC(c3ccc(Cl)cc3)=NO2)cc(OC)c1OC (stereo unspecified) | -17 | ? | 19% | -2% | 1 | -26%
Cn1c(=O)c2c(nc(NCc3cccs3)n2Cc2ccc(Cl)cc2)n(C)c1=O | nt | nt | nt | nt | 1 | nt
CCCOC(=O)c1nc2ccccc2nc1N1CCN(Cc2ccccc2)CC1 | nt | nt | nt | nt | 5 | nt
CCC(C)(C)C1CCC(NC(=O)C(=O)Nc2cccc(Cl)c2C)CC1 (stereo unspecified) | nt | nt | nt | nt | 3 | nt
